Compounds with a hit are over-represented: about 0.82% of the library has one in this group of screens.
LANA DNA inh: KSHV C-LANA DNA binding inhibition; inhibition, % at 9 µM; AID 504423; MBP-C-LANA/FAM-LBS DNA binding, fluorescence polarization; actives 0.078% (n = 340,000);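 active = highest replicate inhibition at or above 60% at 9 µM, even if other replicates fall short; inactive = all replicates below 60% inhibition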
cardiac RTF act: cardiac RTF calcium sensitization; IANBD-labeled TnC RTF fluorescence at EC20 calcium; 0% EC20 calcium, 100% full calcium; activation, % at 7.2 µM; actives 0.24% (n = 340,000); P19429+P45379;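 active = activation above the mean over all tested compounds plus 3 SD, cut at about 30% in these data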;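 also: rise in fluorescence read as greater calcium sensitivity of cardiac thin filaments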
Keap1-Nrf2 PPI: Keap1-Nrf2 (human) interaction inhibition; Keap1 Kelch-Nrf2 peptide fluorescence polarization, 1536-well; actives 0.15% (n = 340,000); AID 504523; inhibition, % at 9.4 µM; in the data active = inhibition above about 12%;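 also: human Keap1 Kelch domain with fluorescein labeled Nrf2 9mer peptide probe; higher means more block of Keap1 binding to Nrf2 peptide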
Target sequence (Q14145 whole entry, looked up, the tested form may be a part): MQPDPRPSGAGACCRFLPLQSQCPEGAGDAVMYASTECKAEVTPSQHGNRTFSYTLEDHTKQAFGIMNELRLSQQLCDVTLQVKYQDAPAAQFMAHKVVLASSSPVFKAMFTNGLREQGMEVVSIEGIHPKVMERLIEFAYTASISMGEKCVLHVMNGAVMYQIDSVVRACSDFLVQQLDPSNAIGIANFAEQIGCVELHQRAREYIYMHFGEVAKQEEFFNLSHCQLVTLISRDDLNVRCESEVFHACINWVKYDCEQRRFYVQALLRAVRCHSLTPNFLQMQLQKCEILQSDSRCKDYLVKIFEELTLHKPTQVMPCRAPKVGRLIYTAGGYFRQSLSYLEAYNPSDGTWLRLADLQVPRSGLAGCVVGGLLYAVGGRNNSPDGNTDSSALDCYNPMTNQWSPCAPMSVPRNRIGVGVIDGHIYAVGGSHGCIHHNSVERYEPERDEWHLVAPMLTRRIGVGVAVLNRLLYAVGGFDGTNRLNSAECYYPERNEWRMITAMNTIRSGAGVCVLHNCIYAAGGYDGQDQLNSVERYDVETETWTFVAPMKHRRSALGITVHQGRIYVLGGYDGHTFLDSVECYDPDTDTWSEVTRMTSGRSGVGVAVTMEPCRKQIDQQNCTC
eLon inh: inhibits E. coli Lon protease; P0A9M0; purified E. coli Lon protease, fluorescence polarization; inhibition, % at 7.94 µM; actives 0.42% (n = 360,000); AID 602123; in the data active = inhibition above about 13%, passing the limit was not always enough
Cardiac RTF inh: cardiac RTF calcium desensitization; P19429+P45379; IANBD-labeled cardiac RTF, Ca2+ fluorescence; inhibition, % at 7.15 µM; actives 0.12% (n = 340,000);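 active = inhibition above the mean inhibition of all tested compounds plus 3 SD, cut at about 17% in these data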;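 also: assay run at fixed EC70 calcium of 1.6 mM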
Keap1 Kelch bind: binds and thermally shifts human Keap1 Kelch domain | AID 651823 | max delta Tm, degrees C | shares compounds with Keap1-Nrf2 PPI | actives 8% (n = 400) | Keap1 Kelch thermal shift, delta Tm; active compounds read high; in the data active = max delta Tm above about 0.48 degrees C
Sypro dye melt: dye artifact in Keap1 thermal shift counter-screen; delta Tm, degrees C (test concentration not listed); 140 tested, under 10 active; Sypro Orange dye-only thermal melt, no protein, delta Tm; top dose 26 µM; shares compounds with Keap1-Nrf2 PPI;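 active = at highest dose tested, delta Tm positive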
eLon confirm: E. coli Lon inhibition confirmation | shares compounds with eLon inh | purified E. coli Lon, fluorescence polarization | inhibition, % at 7.94 µM | actives 31% (n = 1,400) | AID 602230; in the data active = inhibition above about 16%
Numbers stand for hits; 0 = inactive; - = no result shown; + = active, no number.

SMILES	LANA DNA inh	cardiac RTF act	Keap1-Nrf2 PPI	eLon inh	Cardiac RTF inh	Keap1 Kelch bind	eLon confirm	others
Oc1ccc2nnc3c(Br)cnn3c2c1	67	84	37	134	0	0	144
O=C(NCc1ccc(Cl)cc1)c1cc(=O)[nH]c2ccccc12	0	0	59	0	0	0	-
C=CCOc1ccc(C2OC34CCCCC3C(C#N)(C#N)C2(C#N)C(=N)O4)cc1 (stereo not given)	0	0	11	31	0	0	21	Sypro dye melt=0
O=[N+]([O-])c1ccc(Cc2ccc([N+](=O)[O-])cc2)cc1	0	0	0	0	0	-	-
COc1ccccc1N1CCN(C2=Nc3cccc4cccc2c34)CC1	0	0	0	0	0	-	-
COc1ccccc1C1C=C(c2ccc(Cl)cc2)Nc2nc(N3C(=O)CCC3=O)nn21 (stereo not given)	0	0	0	0	0	-	-
O=C1c2cccc3c(O)ccc(c23)C(=O)N1c1ccc(Cl)cc1	0	532	39	+	0	0	+
CCOC(=O)c1c(=O)n(O)c2ccc(OC)cc2[n+]1[O-]	0	0	19	83	0	0	29
O=C1C=CC(=O)c2c(O)c(N3CCN(CCOCCO)CC3)c(Br)c(O)c21	0	0	25	126	0	0	114
CC1CCN(C(=O)Cn2cc(C(F)(F)F)ccc2=O)c2ccccc2S1 (stereo not given)	0	0	49	0	0	0	-
COc1cc(/C=C/CN2CCN(CCC(C)C)C(CCO)C2)ccc1O (stereo not given)	0	0	18	0	0	0	-
CCN1CC=C2C(C1)C(c1ccc(Cl)s1)C(C#N)=C(N)C2(C#N)C#N (stereo not given)	0	30	21	81	0	0	0
O=C(O)CCn1c(SCCOc2ccccc2)nc2ccccc21	0	0	0	0	0	-	-
O=S(=O)([N-]c1nc2ccccc2nc1-[n+]1ccc(-c2ccncc2)cc1)c1ccccc1	0	51	17	47	0	0	131	Sypro dye melt=0
Cc1cc2nc3c(=O)[nH]c(=O)[nH]c3nc2c([N+](=O)[O-])c1N	109	140	89	95	0	0	182	Sypro dye melt=0
CCOc1ccc(N)c(SSc2cc(OCC)ccc2N)c1	0	0	0	0	0	-	-
CCOC(=O)c1c(C(C)(C)C)oc2ccc(OCC#N)cc12	0	0	0	0	0	-	-
Cc1ccc(OC(C)C(=O)N2CCN(c3ccccn3)CC2)cc1 (stereo not given)	0	0	35	0	0	0	-
Cc1nnc(NS(=O)(=O)c2ccc(Br)cc2)s1	0	0	0	0	0	-	-
CCCN1CCC(=O)NC1=S	0	0	0	0	0	-	-
Cc1cc(=O)n(CC(=O)NC2CC2)c2c1c(C)nn2-c1ccccc1	0	0	0	0	0	-	-
Cc1cc(C)n(CC(=O)NNC(=O)c2ccc(OC(F)(F)F)cc2)n1	-	0	0	0	0	-	-
O=c1[nH]c2c(s1)C=Nc1ccccc1N2	0	78	38	114	0	0	149	Sypro dye melt=0
Cc1ccc(NC2=CC(=O)C(=O)c3ccccc32)c(C)c1	0	0	0	0	0	-	-
CCc1ccc(NC(=O)NCC2CCN(c3ccc(OC)cc3)C2)cc1 (stereo not given)	0	0	0	0	0	-	-
SMILES	LANA DNA inh	cardiac RTF act	Keap1-Nrf2 PPI	eLon inh	Cardiac RTF inh	Keap1 Kelch bind	eLon confirm	others
NC(=O)c1nc(C(=O)N2CCCCC2)c2ccccc2n1	0	0	0	0	0	-	-
O=C(NCCc1ccc2c(c1)OCCO2)c1cc(S(=O)(=O)N2CCCC2)ccc1Br	0	0	0	0	0	-	-
CC1(C)CC(=O)C2=C(C1)OC(N)=C(C#N)C2c1cc2c(cc1[N+](=O)[O-])OCO2 (stereo not given)	0	0	15	104	0	0	80	Sypro dye melt=0
COc1ccc(C(CNC(=O)c2cc(S(=O)(=O)N3CCCC3)ccc2Cl)N2CCCC2)cc1 (stereo not given)	0	0	0	0	0	-	-
CCN1CCN(Cc2ccc(NC(=O)c3ccc(C)c(NC(=O)c4nccn4C)c3)cc2C(F)(F)F)CC1	0	0	0	0	0	-	-
CN(C)CCNc1ccc2ncn3c4ccc(O)cc4c(=O)c1c23	114	170	38	+	0	0	+
CCOC(=O)C1=C(CSc2nc3c(cc2C#N)CN(C)CC3)OC(N)=C(C#N)C1c1ccncc1 (stereo not given)	0	0	17	35	0	0	0
O=C(OCCN1C(=O)c2cccc3c(N4CCOCC4)ccc(c23)C1=O)c1ccc(Cl)cc1Cl	63	192	43	0	0	0	-	Sypro dye melt=0
COc1ccc2noc3c2c1C(=O)c1ccccc1-3	130	+	106	+	0	0	116	Sypro dye melt=6.2
O=C1c2cccc3c(O)ccc(c23)C(=O)N1Cc1ccco1	76	574	37	+	0	0	+
CN(C)NC(=S)Nc1ccc2nc(-c3ccccn3)c(-c3ccccn3)nc2c1	0	0	0	0	0	-	-
OCCOCCN1CCN(C2=Nc3ccccc3Sc3ccccc32)CC1	0	0	0	0	0	-	-
Cc1cc(C)c(-c2cc(C(=O)Nc3c(C)n(C)n(-c4ccccc4)c3=O)[nH]n2)c(O)c1	0	0	0	0	0	-	-
C/C(=N/NS(=O)(=O)c1ccc(C)cc1C)c1c[nH]c2ccccc12	0	0	0	0	0	-	-
CC(C)[C@H](NC(=O)c1ccccc1F)C(=O)OCCN1C(=O)c2ccccc2C1=O	0	0	0	0	0	-	-
OCCNc1c2ccccc2nc2c(F)c(F)c(F)c(F)c12	0	0	0	0	0	-	-
O=c1[nH]c2ccccc2nc1C(F)(F)C(F)F	0	0	0	0	0	-	-
CCCCCCn1c(=O)[nH]c2nc3cc(N)c(C)cc3nc2c1=O	0	627	27	116	0	0	49	Sypro dye melt=0
Cc1ccc(N=Cc2cccc(O)c2O)c(C)c1	0	0	0	0	0	-	-
O=c1c(-c2cc3ccccc3o2)[n+]([O-])c2ccccc2n1OCc1ccccn1	0	0	36	20	0	0	0	Sypro dye melt=0
CCN(CC)CCN1C(=O)c2cccc3cc(N)cc(c23)C1=O	0	0	14	+	0	0	53
O=C1C=CC(=O)c2c(O)c(N3CCN(CCO)CC3)c(Cl)c(O)c21	0	0	39	172	0	0	96	Sypro dye melt=0
COc1ccccc1N(Cc1ccccc1)S(=O)(=O)c1cccc(C(=O)Nc2ncccc2C)c1	0	0	0	0	0	-	-
COC(=O)c1cccc(CSc2nc(-c3ccccc3)c(C#N)c(=O)[nH]2)c1	0	0	0	0	0	-	-
COc1ccc(N(Cc2ccccc2)S(=O)(=O)c2cccc(C(=O)Nc3ncccc3C)c2)cc1	0	0	22	0	0	0	-

Source: PubChem (several laboratories)
